# Laboratory results: PubChem BioAssay (Tox21)
# Records with an inconclusive call do not appear. Unmarked numbers belong to inactive results. Activity calls are given as the source filed them. The call rests on the fitted dose curve; in most records, active means well fitted activation curve with a large enough effect in the signal ratio in the repeat runs (not every such curve was filed as active); inconclusive means weak or mixed curves; inactive means flat fitted curve, though single readings scatter; the % refers to the signal ratio.
# Assay: qHTS assay to identify small molecule agonists of the TGF-beta/Smad signaling pathway (AID 1346859)
# Conditions: SBE-bla HEK293T, TGF-beta/Smad beta-lactamase reporter, 5 h; series mostly up to 76.8 µM; activation: at the top concentration
# Source text: U.S. Tox21 Program National Center for Advancing Translational Sciences [NCATS] NIH Chemical Genomics Center [NCGC] U.S. Environmental Protection Agency [EPA] National Institutes of Environmental Health Sciences [NIEHS] National Toxicology Program [NTP] U.S. Food and Drug Administration [FDA] Tox21 Assay Overview: Transforming growth factor beta (TGF-beta) superfamily consists of a large number of structurally related dimeric proteins that act as hormones or local mediators in regulating a wide range of biological functions. This superfamily includes TGF-betas themselves, the bone morphogenetic proteins (BMPs) and the activins. These ligands induce oligomerization of serine/threonine receptor kinases and phosphorylate the cytoplasmic signaling molecules of Smad protein family. CellSensor SBE-bla HEK 293T cell line (Life Technologies, Carlsbad, CA), responsive to TGF-beta was used to screen Tox21 10K compound library for identification of agonists/antagonists of the Smad signaling pathway. This cell line contains a beta-lactamase reporter gene under control of the Smad binding element (SBE) stably integrated into HEK 293T cells.
# Tox21 Assay Protocol Summary: SBE-bla HEK 293T cells were dispensed at 4,000/well in 6 uL of assay medium into black wall/clear-bottom 1536-well plates using a Multidrop Combi (ThermoFisher Scientific, Waltham, MA) dispenser. After the assay plates were incubated at 37 C and 5% CO2 for an overnight, 23 nL of compounds dissolved in DMSO, positive controls or DMSO only was transferred to the assay plate by a Pintool station (Kalypsys, San Diego, CA). The assay plates were incubated at 37 C and 5% CO2 for 5 hr. One uL of LiveBLAzer B/G FRET substrate (Life Technologies) was added using a Flying Reagent Dispenser (Aurora Discovery, San Diego, CA) and the plates were incubated at room temperature for 2 hr. Fluorescence intensity (405 nm excitation, 460 nm and 530 nm emissions) was measured using an Envision plate reader (PerkinElmer, Shelton, CT).
# On the % scale 0 is the no-effect control and ±100 the full control effect.
Compound,outcome,activation
C[C@]12CC[C@@H]3c4ccc(O)cc4CC[C@H]3[C@@H]1CCC2=O,inactive,
NC(=O)NO,inactive,
CC1(C)O[C@@H]2[C@@H](CO[C@@]3(COS(N)(=O)=O)OC(C)(C)O[C@@H]23)O1,inactive,
CC(C)(C)NCC(O)c1ccc(O)c(CO)c1 (stereo not given),inactive,
COc1ccc(C(=O)c2ccccc2)c(O)c1,inactive,
Oc1cccc(O)c1,inactive,
COC(=O)C1CCC(C(=O)OC)CC1 (stereo not given),inactive,
CN(C)Cc1cc(CN(C)C)c(O)c(CN(C)C)c1,inactive,
Nc1ccc(N=Nc2ccccc2)c(N)n1,inactive,
O=C(OCc1ccccc1)c1ccccc1,inactive,
COC1=CC(=O)C[C@@H](C)[C@]12Oc1c(Cl)c(OC)cc(OC)c1C2=O,,2.76%
C/C=C/c1ccc(O)c(OC)c1,inactive,
Cc1c(N(C)CS(=O)(=O)O)c(=O)n(-c2ccccc2)n1C,inactive,
NC(=O)N1c2ccccc2C=Cc2ccccc21,inactive,
OCCCc1ccccc1,inactive,
O=C(O)Cc1cccc2ccccc12,inactive,
C#C[C@]1(O)CC[C@H]2[C@@H]3CCc4cc(O)ccc4[C@H]3CC[C@@]21C,inactive,
Cc1c(N(C)C)c(=O)n(-c2ccccc2)n1C,inactive,
Cc1ccc(O)c(-n2nc3ccccc3n2)c1,inactive,
OC[C@@H](O)[C@@H](O)[C@H](O)[C@H](O)CO,inactive,

Compound,outcome,activation
Cc1cccc(C)c1O,inactive,
CC1=C(/C=C/C(C)=C/C=C/C(C)=C/C(=O)O)C(C)(C)CCC1,inactive,
CCCCOC(=O)CCCCCCCCC(=O)OCCCC,inactive,
CC1=NN(c2ccccc2)C(=O)C1,inactive,
NC(N)=NC(N)=NCCc1ccccc1,inactive,
CCN1CCCC1=O,inactive,
C[C@]12C=CC(=O)C=C1CC[C@@H]1[C@@H]2C(=O)C[C@@]2(C)[C@H]1CC[C@]2(O)C(=O)CO,inactive,
O=[N+]([O-])c1ccc(O)cc1,inactive,
CC(=O)OC/C=C(C)/C=C/C=C(C)/C=C/C1=C(C)CCCC1(C)C,inactive,
O=C(O)CCCCC1CCSS1 (stereo not given),inactive,
CCCCCCCCCCCCCC(=O)OC(C)C,inactive,
CCn1cc(C(=O)O)c(=O)c2ccc(C)nc21,,-5.67% [at 35.3 µM]
COCC(C)N (stereo not given),inactive,
CCCCCCCCOc1ccc(C(=O)c2ccccc2)c(O)c1,inactive,
NC(=O)c1ccc([N+](=O)[O-])cc1Cl,inactive,
CCOC(=O)C(C)(C)Oc1ccc(Cl)cc1,inactive,
Cc1cccc(Nc2cc(Cl)nc(SCC(=O)O)n2)c1C,,-6.74% [at 35.3 µM]
CC(C)Cc1ccc(C(C)C(=O)O)cc1 (stereo not given),inactive,
COc1cc2c(c(OC)c1OC)-c1ccc(OC)c(=O)cc1[C@@H](NC(C)=O)CC2,inactive,
C1CNCCN1,inactive,
